Results filed as inconclusive are left out. The source made the active and inactive calls. How the source made its calls, unless noted: active means hit-call score of the fitted dose curve at least 0.9, where 1 is the maximum; inconclusive means response in the unintended direction; inactive means score below 0.9.
Key:
[1] = biological target: Bile acid receptor (Homo sapiens) (UniProt Q96RI1); test: ATG_FXR_TRANS: Attagene TRANS-FACTORIAL HepG2 Assay for Farnesoid X Receptor (FXR) (AID 2282979); settings: HepG2 Attagene TRANS FXR-GAL4 reporter transcription;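 further: hits raise reporter mRNA above DMSO so AC50 marks FXR activation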
Chain of Bile acid receptor (Homo sapiens) (Q96RI1 whole entry, looked up, the tested form may be a part): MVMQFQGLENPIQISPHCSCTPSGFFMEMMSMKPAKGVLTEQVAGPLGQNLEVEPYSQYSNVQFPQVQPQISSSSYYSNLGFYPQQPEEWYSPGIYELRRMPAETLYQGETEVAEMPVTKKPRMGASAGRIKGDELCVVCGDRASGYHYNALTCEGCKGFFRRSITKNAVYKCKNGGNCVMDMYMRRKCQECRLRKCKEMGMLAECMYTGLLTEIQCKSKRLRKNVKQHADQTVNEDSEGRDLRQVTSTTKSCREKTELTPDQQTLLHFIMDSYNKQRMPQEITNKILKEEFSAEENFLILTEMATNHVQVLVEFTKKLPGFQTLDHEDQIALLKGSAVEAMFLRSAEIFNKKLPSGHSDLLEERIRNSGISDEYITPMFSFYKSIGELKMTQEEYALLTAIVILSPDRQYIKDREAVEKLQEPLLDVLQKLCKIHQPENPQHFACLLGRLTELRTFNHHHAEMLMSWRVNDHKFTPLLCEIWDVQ
Summary of the method: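 HepG2 cells transiently transfected with reporter constructs in which a chimeric FXR-GAL4 protein drives a GAL4-UAS reporter; 24 h compound exposure. Reporter mRNA measured by RT-PCR, FAM labelling, HpaI digestion and capillary electrophoresis; gain-of-signal versus DMSO.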

[2] = biological target: Oxysterols receptor LXR-alpha (Homo sapiens) (UniProt Q13133); test: ATG_LXRa_TRANS: Attagene TRANS-FACTORIAL HepG2 Assay for human Liver X Receptor alpha (LXRa) (AID 2282980); settings: HepG2 Attagene TRANS reporter, LXRa transactivation
Chain of Oxysterols receptor LXR-alpha (Homo sapiens) (Q13133 whole entry, looked up, the tested form may be a part): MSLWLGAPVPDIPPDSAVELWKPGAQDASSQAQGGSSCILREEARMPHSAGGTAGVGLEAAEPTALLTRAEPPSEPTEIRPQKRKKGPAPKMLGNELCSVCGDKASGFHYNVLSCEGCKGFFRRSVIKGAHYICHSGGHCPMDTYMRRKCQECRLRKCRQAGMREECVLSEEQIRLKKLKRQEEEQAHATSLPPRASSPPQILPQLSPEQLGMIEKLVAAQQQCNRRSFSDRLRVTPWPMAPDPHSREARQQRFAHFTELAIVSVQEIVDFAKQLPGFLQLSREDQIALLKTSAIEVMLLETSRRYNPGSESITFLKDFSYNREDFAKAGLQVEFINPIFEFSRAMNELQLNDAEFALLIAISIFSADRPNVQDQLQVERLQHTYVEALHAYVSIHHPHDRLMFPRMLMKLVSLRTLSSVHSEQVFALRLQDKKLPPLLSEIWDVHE
Summary of the method: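 HepG2 cells were transiently transfected with multiplexed reporter units driven by chimeric LXRa–GAL4 fusion proteins, then dosed for 24 h. Reporter mRNA was quantified by RT-PCR, fluorescent labelling and capillary electrophoresis; gain of signal fitted against DMSO baseline.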

[3] = biological target: Oxysterols receptor LXR-beta (Homo sapiens) (UniProt P55055); test: ATG_LXRb_TRANS: Attagene TRANS-FACTORIAL HepG2 Assay for human Liver X Receptor beta (LXRb) (AID 2282981); settings: HepG2 Attagene TRANS GAL4-LXRb reporter, mRNA
Chain of Oxysterols receptor LXR-beta (Homo sapiens) (P55055 whole entry, looked up, the tested form may be a part): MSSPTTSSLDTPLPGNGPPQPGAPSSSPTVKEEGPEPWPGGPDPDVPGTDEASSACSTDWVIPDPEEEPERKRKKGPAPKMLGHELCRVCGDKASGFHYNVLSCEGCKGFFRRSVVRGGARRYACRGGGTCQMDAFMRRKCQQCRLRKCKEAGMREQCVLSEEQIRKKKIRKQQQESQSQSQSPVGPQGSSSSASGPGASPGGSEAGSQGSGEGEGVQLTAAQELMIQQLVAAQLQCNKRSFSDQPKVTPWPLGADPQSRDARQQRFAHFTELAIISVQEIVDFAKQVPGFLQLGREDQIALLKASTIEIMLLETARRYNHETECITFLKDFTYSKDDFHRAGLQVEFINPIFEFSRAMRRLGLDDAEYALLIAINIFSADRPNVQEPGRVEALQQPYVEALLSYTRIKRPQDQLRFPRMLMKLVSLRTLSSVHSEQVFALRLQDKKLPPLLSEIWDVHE
Summary of the method: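 Gain-of-signal mRNA reporter endpoint, DMSO as negative control. Transiently transfected HepG2 cells carrying the NR-Gal4 chimera and GAL4-UAS reporter units were treated 24 h; transcripts quantified by RT-PCR and capillary electrophoresis fluorescence.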

[4] = ATG_M_32_TRANS: Attagene TRANS-FACTORIAL HepG2 Assay for M32 Transcription Factor (Internal Marker) (AID 2282984); settings: HepG2 Attagene TRANS M32 internal marker reporter
Summary of the method: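 Capillary electrophoresis of 6-FAM-labelled reporter fragments gives the signal; data fitted for gain over DMSO negative control. Source: HepG2 cells bearing transient multiple reporter transcription units, 24 h exposure.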

[5] = biological target: Nuclear receptor subfamily 4 group A member 2 (Homo sapiens) (UniProt P43354); test: ATG_NURR1_TRANS: Attagene TRANS-FACTORIAL HepG2 Assay for human Nuclear Receptor Related Protein 1 (NURR1) (AID 2282985); settings: HepG2 Attagene TRANS reporter, mRNA readout
Chain of Nuclear receptor subfamily 4 group A member 2 (Homo sapiens) (P43354 whole entry, looked up): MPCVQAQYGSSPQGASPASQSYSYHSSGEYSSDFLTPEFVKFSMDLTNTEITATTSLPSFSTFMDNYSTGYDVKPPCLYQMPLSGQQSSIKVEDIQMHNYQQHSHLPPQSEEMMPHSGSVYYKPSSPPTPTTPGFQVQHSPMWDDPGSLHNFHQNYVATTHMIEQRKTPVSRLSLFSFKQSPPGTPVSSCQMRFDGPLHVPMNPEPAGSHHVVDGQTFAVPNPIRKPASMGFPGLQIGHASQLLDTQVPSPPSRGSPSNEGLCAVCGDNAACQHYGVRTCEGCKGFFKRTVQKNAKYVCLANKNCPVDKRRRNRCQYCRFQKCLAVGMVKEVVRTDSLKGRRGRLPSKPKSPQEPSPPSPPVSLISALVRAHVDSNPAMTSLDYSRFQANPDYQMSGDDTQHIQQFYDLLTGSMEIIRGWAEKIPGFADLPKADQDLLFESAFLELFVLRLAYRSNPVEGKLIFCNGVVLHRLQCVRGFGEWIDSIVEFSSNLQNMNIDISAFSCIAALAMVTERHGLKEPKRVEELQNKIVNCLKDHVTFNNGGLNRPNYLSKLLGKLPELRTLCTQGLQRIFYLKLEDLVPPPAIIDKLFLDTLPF
Summary of the method: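 HepG2 / transient MRTU transfection / 24 h compound exposure / RT-PCR + CE fluorescence of reporter mRNA / gain-of-signal vs DMSO.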

[6] = biological target: Transcriptional activator Myb (Homo sapiens) (UniProt P10242); test: ATG_Myb_CIS: Attagene CIS-FACTORIAL HepG2 Assay for human Myeloblastosis (Myb) Proto-Oncogene Transcription Factor (AID 2282986; active means hit-call score of the fitted dose curve at least 0.9, where 1 is the maximum; inactive means score below 0.9); settings: HepG2 Attagene CIS-FACTORIAL Myb reporter transcription; actives raise or lower the signal
Chain of Transcriptional activator Myb (Homo sapiens) (P10242 whole entry, looked up): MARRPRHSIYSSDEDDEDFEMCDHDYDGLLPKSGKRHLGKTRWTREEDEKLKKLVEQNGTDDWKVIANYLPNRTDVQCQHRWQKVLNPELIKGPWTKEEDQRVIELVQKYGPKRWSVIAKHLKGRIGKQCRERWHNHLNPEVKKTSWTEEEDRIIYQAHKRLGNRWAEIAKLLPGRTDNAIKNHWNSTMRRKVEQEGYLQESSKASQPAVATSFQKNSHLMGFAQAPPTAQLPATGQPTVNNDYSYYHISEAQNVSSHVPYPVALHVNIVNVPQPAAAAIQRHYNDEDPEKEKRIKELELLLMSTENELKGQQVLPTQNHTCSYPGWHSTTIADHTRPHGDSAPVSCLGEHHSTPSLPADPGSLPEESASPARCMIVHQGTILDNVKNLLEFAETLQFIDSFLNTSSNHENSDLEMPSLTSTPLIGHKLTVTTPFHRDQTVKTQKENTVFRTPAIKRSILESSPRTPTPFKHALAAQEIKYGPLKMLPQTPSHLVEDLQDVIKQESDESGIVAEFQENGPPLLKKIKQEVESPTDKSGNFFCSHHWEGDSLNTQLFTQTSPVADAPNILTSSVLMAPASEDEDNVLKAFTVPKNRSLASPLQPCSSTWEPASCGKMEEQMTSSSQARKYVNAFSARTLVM
Summary of the method: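 After 24 h of compound dosing, total RNA from transfected HepG2 cells is reverse-transcribed and the reporter sequences amplified, labeled and separated by capillary electrophoresis. Values come from bidirectional fitting against DMSO.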

[7] = ATG_M_06_TRANS: Attagene TRANS-FACTORIAL HepG2 Assay for M06 Transcription Factor (Internal Marker) (AID 2282983); settings: HepG2 Attagene TRANS M06 internal marker reporter
Summary of the method: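 HepG2 cells transiently transfected with multiplexed GAL4-UAS reporter transcription units; after 24 h compound exposure, reporter mRNA measured by RT-PCR, FAM-labelled primer extension, HpaI digestion and capillary electrophoresis. Gain-of-signal fitted versus DMSO baseline; background control readout.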

[8] = biological target: Glucocorticoid receptor (Homo sapiens) (UniProt P04150); test: ATG_GR_TRANS: Attagene TRANS-FACTORIAL HepG2 Assay for human Glucocorticoid Receptor (GR) (AID 2282978); settings: HepG2 Attagene TRANS GR reporter, mRNA transcription;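 further: activators score as hits since higher reporter transcript over DMSO is fitted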
Chain of Glucocorticoid receptor (Homo sapiens) (P04150 whole entry, looked up): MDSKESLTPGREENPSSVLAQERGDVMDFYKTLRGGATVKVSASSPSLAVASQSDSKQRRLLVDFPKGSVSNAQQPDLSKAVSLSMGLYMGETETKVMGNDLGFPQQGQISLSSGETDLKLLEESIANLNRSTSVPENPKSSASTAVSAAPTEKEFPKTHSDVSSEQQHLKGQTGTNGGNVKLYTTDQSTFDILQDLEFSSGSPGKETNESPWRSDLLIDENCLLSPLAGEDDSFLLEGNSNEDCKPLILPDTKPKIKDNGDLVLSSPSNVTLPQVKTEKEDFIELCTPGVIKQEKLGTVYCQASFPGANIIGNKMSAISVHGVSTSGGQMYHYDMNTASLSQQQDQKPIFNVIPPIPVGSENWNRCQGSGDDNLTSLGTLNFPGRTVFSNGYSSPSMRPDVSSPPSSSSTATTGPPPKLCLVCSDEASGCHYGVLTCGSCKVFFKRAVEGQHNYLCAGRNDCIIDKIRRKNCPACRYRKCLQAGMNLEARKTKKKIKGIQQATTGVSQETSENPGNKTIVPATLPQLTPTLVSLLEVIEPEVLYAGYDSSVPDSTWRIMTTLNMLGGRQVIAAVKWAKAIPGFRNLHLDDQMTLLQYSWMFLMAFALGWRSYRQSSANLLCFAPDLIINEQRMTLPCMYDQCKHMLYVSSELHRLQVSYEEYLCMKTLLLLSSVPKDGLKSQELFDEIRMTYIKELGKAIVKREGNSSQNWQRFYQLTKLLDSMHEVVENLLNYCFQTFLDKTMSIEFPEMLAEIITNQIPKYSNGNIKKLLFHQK
Summary of the method: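 After 24 h incubation with test chemical, transfected HepG2 cells were lysed for RNA; reporter cDNA was amplified, FAM-labelled, HpaI-digested and sized on a capillary analyser. Signal gain relative to DMSO was scored.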

[9] = biological target: Hepatocyte nuclear factor 4-alpha (Homo sapiens) (UniProt P41235); test: ATG_HNF4a_TRANS: Attagene TRANS-FACTORIAL HepG2 Assay for human Hepatocyte Nuclear Factor 4 alpha (HNF4a) (AID 2282982); settings: HepG2 HNF4a transactivation reporter, mRNA readout
Chain of Hepatocyte nuclear factor 4-alpha (Homo sapiens) (P41235 whole entry, looked up, the tested form may be a part): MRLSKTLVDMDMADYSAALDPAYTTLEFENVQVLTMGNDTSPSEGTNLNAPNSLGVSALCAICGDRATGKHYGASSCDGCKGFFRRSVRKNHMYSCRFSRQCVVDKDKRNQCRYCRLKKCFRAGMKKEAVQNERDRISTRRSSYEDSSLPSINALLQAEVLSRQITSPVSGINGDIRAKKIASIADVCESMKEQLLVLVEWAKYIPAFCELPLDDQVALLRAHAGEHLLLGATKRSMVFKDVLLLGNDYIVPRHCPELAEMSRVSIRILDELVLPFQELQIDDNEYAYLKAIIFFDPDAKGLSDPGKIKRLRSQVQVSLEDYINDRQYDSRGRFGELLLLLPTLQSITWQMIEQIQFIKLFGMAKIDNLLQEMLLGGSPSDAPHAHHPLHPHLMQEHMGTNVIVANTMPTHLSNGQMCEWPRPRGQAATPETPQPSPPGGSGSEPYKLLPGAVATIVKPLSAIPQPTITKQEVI
Summary of the method: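 Gain-of-signal mRNA induction, relative to DMSO vehicle, was read after 24 h compound treatment of HepG2 cells bearing transfected GAL4-UAS reporters. Detection used RT-PCR, 6-FAM primer extension and capillary electrophoresis.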

Measured: AC50

CCN1CN(CC)CN(CC)C1
not listed: [7] | [8] | [9]
inactive: all other assays above

Cc1cc(C)n(CO)n1
not listed: [5] | [8] | [9]
inactive: all other assays above

CCCCOCCOC(=O)COc1ccc(Cl)cc1Cl
inactive: [8] | [7] | [4] | [5] | [6]

O=C(Nc1ccccc1)c1cc(Cl)ccc1O
inactive: [1] | [2] | [3] | [4] | [6]

CC1CCC(C(C)(C)S)C(=O)C1 (stereo not given)
not listed: [8]
inactive: all other assays above

CCOC(=O)OC(=O)OCC
not listed: [2] | [8]
inactive: all other assays above

c1ccc(Nc2cccc3ccccc23)cc1
inactive: [8] | [3] | [7] | [4] | [5]
active: [6] 33.4 µM

CCCCCC1=CCCC1=O
inactive: [1] | [3] | [9] | [7] | [4]

CO[Si](CCCS)(OC)OC
inactive: [8] | [9] | [4] | [5]

CCCCCCC=O
inactive: [8] | [3] | [4] | [5] | [6]

CC(C)(O)Cc1ccccc1
inactive: [8] | [4] | [5] | [6]

CCCCOCCOCCOC(C)=O
inactive: [8] | [3] | [4] | [6]

Clc1cccnc1
not listed: [5] | [8] | [9]
inactive: all other assays above

C=CC(=O)OCCCCCCCC(C)C
inactive: [1] | [2] | [3] | [7] | [6]

CC(C)(C)NC(=O)[C@H]1CC[C@H]2[C@@H]3CC[C@H]4NC(=O)C=C[C@]4(C)[C@H]3CC[C@]12C
inactive: [1] | [2] | [3] | [7] | [4]

CC1CCC(=O)C1=O (stereo not given)
inactive: [8] | [5] | [6]

CC(C)=CCl
not listed: [2] | [8]
inactive: all other assays above

Cc1ccc(S(=O)(=O)N=C=O)cc1
inactive: [8] | [7] | [5] | [6]

CCCCCC[C@@H](O)C/C=C\CCCCCCCC(=O)OCC(O)CO (stereo not given in full)
active: [5] 132 µM
inactive: [8] | [3] | [4]

Nc1cccc(N)n1
not listed: [1] | [2] | [3]
inactive: all other assays above

CC(=O)OC1CCCCC1C(C)(C)C (stereo not given)
inactive: [8] | [3] | [5] | [6]

Cc1c[nH]c(=O)[nH]c1=O
inactive: [1] | [3] | [9] | [7]

CC(C)C(=O)OCCc1ccccc1
not listed: [8] | [9]
inactive: all other assays above

Cc1ccc([N+](=O)[O-])cc1N
not listed: [2] | [5] | [8]
inactive: all other assays above

Oc1ccc(/C=C/c2cc(O)cc(O)c2)cc1
inactive: [1] | [2] | [3] | [9] | [7]
active: [5] 74.6 µM

CCOc1ccc(NC(N)=O)cc1
not listed: [8] | [9]
inactive: all other assays above

CCCCCCCCCCCCCc1ccccc1
not listed: [2] | [5] | [8]
inactive: all other assays above

CCCCCCCCCCCC(=O)N(C)CC(=O)O
inactive: [8] | [7] | [4] | [6]

Cc1ccccc1CCO
inactive: [1] | [9] | [4] | [6]

C1CCSC1
inactive: [1] | [3] | [7] | [4] | [5]

CC(=O)/C=C/C1C(C)=CCCC1(C)C (stereo not given)
inactive: [1] | [4] | [5] | [6]

Nc1ccc(C(=O)OCCCOC(=O)c2ccc(N)cc2)cc1
inactive: [1] | [9] | [4] | [6]

CCc1occc(=O)c1O
inactive: [1] | [7] | [4] | [6]

CCOC(=O)C1=NOC(c2ccccc2)(c2ccccc2)C1
inactive: [1] | [3] | [7] | [4] | [6]

CC(C)CCOCc1ccccc1
not listed: [1] | [8] | [9]
inactive: all other assays above

CC(C=O)c1ccccc1 (stereo not given)
not listed: [2] | [3] | [8]
inactive: all other assays above

CCC(C)(O)CCCC(C)C (stereo not given)
inactive: [1] | [3] | [5] | [6]

Oc1c(Cl)cc(Cl)c(Cl)c1Cl
inactive: [2] | [3] | [9] | [7] | [6]

Cc1noc(NS(=O)(=O)c2ccc(N)cc2)c1C
inactive: [1] | [7] | [5]

CCCCCCCCCCCC(C)=O
inactive: [1] | [6]

CC(c1cc(C(C)(C)C)cc(C(C)(C)C)c1O)c1cc(C(C)(C)C)cc(C(C)(C)C)c1O
active: [1] 3.42 µM
inactive: [7] | [5] | [6]

CCCCC/C=C\C/C=C\CCCCCCCC(=O)O
inactive: [1] | [9] | [7] | [4] | [6]
